HIF act: HIF pathway transcriptional activation; U2OS HRE-luciferase reporter, luminescence; normalized: DMSO 0%, desferrioxamine 100%; activation, % at 7.5 µM (by protocol); 300,000 compounds, 0.32% hits; AID 1910;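 active = mean activation of at least 10% of the iron chelator positive control signal, with at least half of replicates also reaching 10%; inconclusive = mean and replicate majority disagree about reaching 10%; inactive = mean and most replicates under 10%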
Mot1-301 SUMO: inhibitors of SUMOylation pathway: yeast Mot1-301 growth rescue; growth rescue, % at 18.8 µM; S. cerevisiae Mot1-301 growth rescue, ATP luminescence, 38.5C; percent above DMSO median, 100 means doubled; 320,000 compounds, 1% hits; AID 2716;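 active = every valid replicate shows activation above 250% relative to neutral control wells; inactive = the rest, any valid replicate at or below 250%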;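 note: OY570 slx delta 5 strain wells were the positive control but not used for scaling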
ALR inh: inhibitors of human sulfhydryl oxidase ALR. P55789. inhibition, % (test concentration not listed). purified ALR, DTT oxidation, H2O2 HRP-luminol luminescence. 290,000 compounds, 3.8% hits;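 active = mean replicate inhibition above about 79%, with every replicate also reaching it, limit read from the data; inconclusive = only one of the two criteria met; inactive = mean below limit and not every replicate reaching it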
Target sequence (P55789 whole entry, looked up): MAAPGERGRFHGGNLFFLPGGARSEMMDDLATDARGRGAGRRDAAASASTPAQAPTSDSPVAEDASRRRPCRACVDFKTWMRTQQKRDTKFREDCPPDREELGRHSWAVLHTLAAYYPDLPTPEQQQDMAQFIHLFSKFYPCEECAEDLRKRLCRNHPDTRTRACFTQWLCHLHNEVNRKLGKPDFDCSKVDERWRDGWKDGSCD
M18AAP inhibitor: PfM18AAP enzyme inhibition; AID 1822; 290,000 compounds, 1.2% hits; inhibition, % at 7.35 µM; recombinant PfM18AAP, H-Glu-NHMec fluorogenic cleavage;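 active = inhibition above the campaign mean inhibition over all tested compounds plus 3 SD, cut at about 28% in these data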;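 note: 0% = plate median of test compound wells and 100% = 2 mM ZnCl2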
An asterisk follows results filed as active; ? = inconclusive; . = not tested or not shown. In the library only some 5.3% were active in any assay of this set; here they are far more common.

SMILES	HIF act	Mot1-301 SUMO	ALR inh	M18AAP inhibitor
CCN(CC)c1ccc(/C=N/NC(=O)c2cccc(S(=O)(=O)Nc3ccccc3OC)c2)c(O)c1	91.5*	-12.9	2.7	13.0
COc1ccc(S(=O)(=O)N2CCc3ccccc32)cc1C(=O)NCC(c1ccco1)N1CCCC1 (configuration not stated)	.	12.7	1.3	.
COc1cccc(C=Nc2cc(C)cc(C)c2)c1O	-0.2	10.1	-3.0	-5.4
O=C(N/N=C/c1ccc(O)cc1)c1csc2c1CCCC2	2.0	-21.1	98.7*	-1.9
Cc1ccc(NC2CCCN(C(=O)c3ccccc3-c3ncc[nH]3)C2)cc1C (configuration not stated)	-0.3	7.8	98.8*	0.9
Cc1cc2oc(=O)cc(CNc3ccccc3F)c2cc1O	-0.8	-6.0	-3.6	5.1
Cc1nn(-c2ccc(F)cc2)c(C)c1/C=C/C(=O)N1CCNC(=O)C1	2.7	4.6	1.5	-5.0
O=C(CCNC(=O)c1ccc(Br)cc1)NCc1ccncc1	0.2	-10.2	-2.8	.
O=S1(=O)N=C(N2CCOCC2)c2ccccc21	-0.9	-15.3	-0.1	-2.8
CCCCOc1ccc(N2C(=O)CC(N(O)c3ccccc3)C2=O)cc1 (configuration not stated)	1.9	8.3	-1.2	7.3
Nc1cc(=O)nc(SCC(=O)Nc2cccc3ccccc23)n1CCc1ccccc1	0.1	0.0	98.3*	-2.1
Cc1ccc(C(=O)O/N=C(/c2nonc2N)N(C)C)cc1	0.1	-1.8	.	-12.8
CCc1ccc(N(C(=O)C(F)(F)F)C(C(=O)NC2CCCCC2)c2ccncc2)cc1 (configuration not stated)	-0.5	5.6	-2.9	0.5
CCc1c(C)nc(SCC(=O)Nc2nc(-c3ccc(OC)cc3)cs2)[nH]c1=O	0.1	-11.5	98.9*	-3.6
COc1cc(O)ccc1C(=O)CCc1ccc(O)cc1	0.2	3.4	99.3*	3.5
O=C(COc1cccnc1[N+](=O)[O-])NCc1cccs1	-0.4	2.6	-7.0	2.8
CC(=O)Nc1ccc(NCN2C(=O)C3C4CCC(C4)C3C2=O)cc1 (configuration not stated)	-0.4	19.6	84.6*	-0.8
O=C(OCn1ncc(Br)c(Br)c1=O)c1ccccc1Cl	1.8	56.7	20.2	-14.0
Cc1ccc(S(=O)(=O)N/N=C/c2cc([N+](=O)[O-])ccc2O)cc1[N+](=O)[O-]	-0.4	30.2	28.0	9.4
C=CCn1c(=S)[nH]c2scc(-c3ccc(C)o3)c2c1=O	1.0	-38.7	98.5*	-67.8
CCC(=O)Nc1ccc2c(c1)nc(CN1CCN(C(C)=O)CC1)n2C	-1.8	2.7	-8.9	-0.6
CCCCN1C(=O)N(c2nnc(C(C)(C)C)s2)C(O)C1c1ccc(C)cc1 (configuration not stated)	0.2	-20.4	3.8	12.9
CN(C)c1ccc(NC(=S)c2ccccn2)cc1	-2.5	24.6	97.6*	12.0
Cc1ccccc1-c1nc(CN(Cc2c(C)nn(C)c2C)C2CC2)c(C)o1	-0.4	-12.6	-4.7	-2.6
CCN(CC(=O)NCc1cccs1)C(=O)c1ccc(S(=O)(=O)Nc2cccc(C)c2C)cc1	-0.5	-10.8	-2.0	-0.1
SMILES	HIF act	Mot1-301 SUMO	ALR inh	M18AAP inhibitor
CCN(C(=O)c1sc(N)c(C#N)c1C)C1CCCCC1	0.2	.	95.6*	-2.5
O=[N+]([O-])c1cccc(S(=O)(=O)N/N=C\c2ccc3c(c2)OCO3)c1	-0.3	-18.4	27.2	-2.2
COc1ccc(N(C(=O)c2ccco2)C(C(=O)NC2CCCC2)c2ccccc2)cc1 (configuration not stated)	-0.2	-5.0	.	-5.5
CN(C)c1cccc(C(=O)NNC(=O)NC2CCCCC2)c1	-0.4	-16.0	13.2	1.1
CCn1cnc2cc(NCc3cccc(OC)c3O)ccc21	0.7	33.7	94.4*	8.3
CCN(CC)C(=S)SCC(=O)Nc1ccc(S(N)(=O)=O)cc1	-0.8	212.9	-26.5	3.7
C/C(=N\Nc1nc(C(C)(C)C)cs1)c1ccc(O)cc1	1.8	-18.3	.	1.2
CCOc1ccc(NC(=O)CN2CCN(CC(=O)Nc3ccc4c(c3)OCO4)CC2)cc1	0.6	-9.3	-0.8	-0.2
O=C(N/N=C/c1cc(Cl)cc(Cl)c1O)c1ccncc1	28.6*	94.9	0.9	8.0
CCc1ccc(C(=O)CSc2ncn[nH]2)cc1	1.3	44.5	53.7	28.1*
CCCCCC1(C)NC(=S)N(c2ccccc2)N1 (configuration not stated)	0.8	300.1*	-2.8	14.8
CNc1nc(Sc2ccc(C)cc2)cc(C(F)(F)F)n1	0.4	340.9	5.1	-1.6
CCOc1c2ccc(C(=O)N[C@H](C)C3CCCCC3)cc2nn1CC	-0.6	-9.9	-5.0	2.4
Cc1ccc(NC2CCCN(C(=O)CCn3nccc3C)C2)cc1C (configuration not stated)	-0.2	13.8	99.4*	8.9
O=C(NNc1cc(C(F)(F)F)nc2ccccc12)Nc1cccc(Cl)c1	-0.4	-4.2	-3.1	26.6
CCCc1cc(-c2ccc(O)c(OCC)c2)c(C#N)c(N)n1	0.1	7.7	62.6	16.0
O=C(CSc1nccc(=O)[nH]1)Nc1ccc(Br)c(Cl)c1	-0.1	-3.9	98.3*	-4.4
O=C(C[C@H]1C/C=C\CCCC(=O)OC[C@H]2CCCN2C1=O)NCCO	.	-14.5	2.2	.
CN1CCCC(CN2c3ccccc3Sc3ccccc32)C1 (configuration not stated)	0.1	-15.0	99.1*	10.0
CNC(=O)CCc1[nH]c2ccccc2c1Sc1ccccc1	-0.4	3.1	98.5*	11.1
CCOc1ccccc1OCCCC(=O)N(CC)CC(=O)Nc1ccc(NC(C)=O)cc1	-0.5	8.3	-5.1	.
CCN1CCN(C(=S)c2ccc(-c3ccccc3)cc2)CC1	-0.4	-2.7	-7.9	26.2
COc1ccc(Cc2nnc(NS(=O)(=O)c3ccc([N+](=O)[O-])cc3)s2)cc1	-0.3	-6.7	-10.6	3.1

High-throughput results (PubChem)
